Measured values reported in PubChem BioAssay (EPA / NIEHS).
Active and inactive are the calls of the source. How the source made its calls: active means hit-call score of the fitted dose curve at least 0.9, where 1 is the maximum; inactive means score below 0.9.

Experiments:
Conditions in all cases: mRNA level, 48 h; actives raise or lower the signal
BCL2L11 (gene 10018) = experiment: LTEA_HepaRG_BCL2L11: Life Technologies and Expression Analysis (LTEA) Assay for Bcl-2 (BCL2L11) gene using HepaRG (AID 2283473)
Summary of the method: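 Read-out is BCL2L11 transcript level by qRT-PCR, normalized to three housekeeping genes and fitted bidirectionally against 0.5% DMSO vehicle. HepaRG cells received chemicals for 48 h in serum-free induction medium, 100 uM down in half-log dilutions.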

[1] = read-out: Apolipoprotein A-V (APOA5) gene, APOA5 (gene 116519); experiment: LTEA_HepaRG_APOA5: Life Technologies and Expression Analysis (LTEA) Assay for Apolipoprotein A-V (APOA5) gene using HepaRG (AID 2283474)
Summary of the method: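 Readout is APOA5 transcript level by qRT-PCR on Fluidigm dynamic arrays, normalized to three housekeeping genes. HepaRG cultures received chemicals for 48 h at up to 100 uM (half-log steps, 0.5% DMSO), with gain or loss scored relative to DMSO.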

[2] = read-out: Apoptosis regulator Bcl-2 (Homo sapiens) (UniProt P10415); experiment: LTEA_HepaRG_BCL2: Life Technologies and Expression Analysis (LTEA) Assay for Bcl-2 gene using HepaRG (AID 2283475)
Summary of the method: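 Differentiated human HepaRG cells in serum-free induction medium exposed 48 h, in duplicate, to 8-point half-log series from 100 uM in 0.5% DMSO. BCL2 mRNA by qRT-PCR (TaqMan/Fluidigm), normalized to ACTB, GAPDH, POLR2A; bidirectional fit against DMSO.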

[3] = read-out: Bcl-2 (BID) gene, BID (gene 637); experiment: LTEA_HepaRG_BID: Life Technologies and Expression Analysis (LTEA) Assay for Bcl-2 (BID) gene using HepaRG (AID 2283476)
Summary of the method: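 Gene expression by qRT-PCR in HepaRG cells after 48 h exposure, duplicate wells, eight half-log concentrations topping at 100 uM in 0.5% DMSO. Normalized to ACTB, GAPDH, POLR2A; bidirectional fitting relative to DMSO.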

Caspase-3 (Homo sapiens) = Caspase-3 (Homo sapiens) (UniProt P42574); experiment: LTEA_HepaRG_CASP3: Life Technologies and Expression Analysis (LTEA) Assay for cysteine-aspartic acid protease (CASP3) using HepaRG (AID 2283477)
Summary of the method: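 Read-out is CASP3 mRNA level by TaqMan qRT-PCR in human HepaRG cells after 48 h chemical exposure. Eight half-log concentrations topping at 100 uM were tested in 0.5% DMSO; gain or loss was fitted relative to DMSO.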

[4] = read-out: Cytochrome P450 (CYP24A1), CYP24A1 (gene 1591); experiment: LTEA_HepaRG_CYP24A1: Life Technologies and Expression Analysis (LTEA) Assay for Cytochrome P450 (CYP24A1) using HepaRG (AID 2283478)
Summary of the method: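 HepaRG, 48 h chemical exposure, 8-pt half-log CRC from 100 uM, 0.5% DMSO vehicle, duplicates. Endpoint: CYP24A1 mRNA by Fluidigm TaqMan qRT-PCR, normalized ACTB/GAPDH/POLR2A; gain/loss fit vs DMSO.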

[5] = read-out: cysteine-aspartic acid protease (CASP8), CASP8 (gene 841); experiment: LTEA_HepaRG_CASP8: Life Technologies and Expression Analysis (LTEA) Assay for cysteine-aspartic acid protease (CASP8) using HepaRG (AID 2283480)
Summary of the method: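 HepaRG, 48 h exposure, duplicate wells; 8 conc, half-log from 100 uM, 0.5% DMSO. Serum-free induction medium. CASP8 mRNA by TaqMan qRT-PCR, norm. ACTB/GAPDH/POLR2A; gain/loss fitted vs DMSO.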

[6] = read-out: Cytochrome P450 (CYP2B6), CYP2B6 (gene 1555); experiment: LTEA_HepaRG_CYP2B6: Life Technologies and Expression Analysis (LTEA) Assay for Cytochrome P450 (CYP2B6) using HepaRG (AID 2283481)
Summary of the method: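 HepaRG cells plated 48 h, switched to serum-free induction medium, then dosed 48 h (8 points, half-log from 100 uM, 0.5% DMSO). RNA isolated; CYP2B6 expression measured by qRT-PCR; gain or loss fitted relative to DMSO.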

[7] = read-out: Cytochrome P450 2C19 (Homo sapiens) (UniProt P33261); experiment: LTEA_HepaRG_CYP2C19: Life Technologies and Expression Analysis (LTEA) Assay for CYP2C19 using HepaRG (AID 2283482)
Summary of the method: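 Transcript levels of CYP2C19 were quantified by qRT-PCR after HepaRG cells were treated for 48 hours with test chemicals up to 100 uM (eight half-log concentrations, 0.5% DMSO vehicle). Gain or loss of signal was fitted relative to DMSO.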

CYP2C8 (gene 1558) = experiment: LTEA_HepaRG_CYP2C8: Life Technologies and Expression Analysis (LTEA) Assay for CYP2C8 using HepaRG (AID 2283483)
Summary of the method: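 CYP2C8 mRNA induction or loss, by qRT-PCR normalized to ACTB/GAPDH/POLR2A, is read in HepaRG cells after 48 h treatment. Concentrations run from 100 uM down in half-log dilutions, with 0.5% DMSO as vehicle and baseline.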

CYP2C9 (gene 1559) = experiment: LTEA_HepaRG_CYP2C9: Life Technologies and Expression Analysis (LTEA) Assay for CYP2C9 using HepaRG (AID 2283484)
Summary of the method: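 Cells plated 48 h, switched to serum-free induction medium, then treated in duplicate for 48 h at eight concentrations (max 100 uM, 0.5% DMSO). RNA then analysed by qRT-PCR for CYP2C9; curves fitted in both directions relative to DMSO.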

CYP2E1 (gene 1571) = experiment: LTEA_HepaRG_CYP2E1: Life Technologies and Expression Analysis (LTEA) Assay for CYP2E1 using HepaRG (AID 2283485)
Summary of the method: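 HepaRG cells, plated 48 h, then exposed 48 h in serum-free induction medium to eight half-log concentrations from 100 uM in 0.5% DMSO, duplicate. CYP2E1 mRNA by qRT-PCR, normalized to ACTB/GAPDH/POLR2A; bidirectional fit versus DMSO.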

CYP4A11 (gene 1579) = experiment: LTEA_HepaRG_CYP4A11: Life Technologies and Expression Analysis (LTEA) Assay for CYP4A11 using HepaRG (AID 2283486)
Summary of the method: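 HepaRG, 48 h chem exposure, 8 conc (100 uM top, half-log), 0.5% DMSO vehicle; qRT-PCR readout, housekeeping-gene normalized; bidirectional curve fit vs DMSO baseline.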

[8] = read-out: Cytochrome P450 3A4 (Homo sapiens) (UniProt P08684); experiment: LTEA_HepaRG_CYP3A4: Life Technologies and Expression Analysis (LTEA) Assay for CYP3A4 using HepaRG (AID 2283487)
Summary of the method: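 Differentiated HepaRG cells in serum-free induction medium exposed in duplicate for 48 h to 8 half-log concentrations up to 100 uM in 0.5% DMSO. CYP3A4 mRNA measured by qRT-PCR normalized to ACTB, GAPDH and POLR2A; bidirectional fit versus DMSO.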

[9] = read-out: DNA damage-inducible transcript 3 (DDIT3), DDIT3 (gene 1649); experiment: LTEA_HepaRG_DDIT3: Life Technologies and Expression Analysis (LTEA) Assay for DNA damage-inducible transcript 3 (DDIT3) using HepaRG (AID 2283488)
Summary of the method: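 HepaRG cells, 48 h after plating, exposed 48 h in serum-free induction medium to 8 half-log concentrations up to 100 uM in 0.5% DMSO, in duplicate. DDIT3 mRNA measured by TaqMan qRT-PCR, normalized to ACTB, GAPDH and POLR2A. Fitted bidirectionally against DMSO.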

[10] = read-out: Pro-epidermal growth factor (Homo sapiens) (UniProt P01133); experiment: LTEA_HepaRG_EGF: Life Technologies and Expression Analysis (LTEA) Assay for Epidermal growth factor (EGF) using HepaRG (AID 2283489)
Summary of the method: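 HepaRG, 48 h dosing, 100 uM top, half-log x8, 0.5% DMSO. Readout: TaqMan qRT-PCR (Fluidigm array), housekeeping-normalized. Gain or loss of signal fit vs DMSO.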

[11] = read-out: Ezrin (EZR), EZR (gene 7430); experiment: LTEA_HepaRG_EZR: Life Technologies and Expression Analysis (LTEA) Assay for Ezrin (EZR) using HepaRG (AID 2283491)
Summary of the method: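 Differentiated human HepaRG cells, 48 h after plating, were exposed in serum-free induction medium for 48 hours to eight half-log concentrations up to 100 uM in 0.5% DMSO. EZR mRNA was measured by TaqMan qRT-PCR, normalized to ACTB, GAPDH and POLR2A, and fitted bidirectionally against DMSO.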

[12] = read-out: Cytochrome P450 3A7 (Homo sapiens) (UniProt P24462); experiment: LTEA_HepaRG_CYP3A7: Life Technologies and Expression Analysis (LTEA) Assay for CYP3A7 using HepaRG (AID 2283492)
Summary of the method: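 Human HepaRG liver cells, 48 h post-plating, switched to serum-free induction medium and exposed in duplicate for 48 h. Dosing: 100 uM top, half-log dilutions, 8 points, 0.5% DMSO vehicle. Read-out: CYP3A7 mRNA, gain or loss fitted against DMSO baseline.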

[13] = read-out: Cytochrome P450 (CYP1A2), CYP1A2 (gene 1544); experiment: LTEA_HepaRG_CYP1A2: Life Technologies and Expression Analysis (LTEA) Assay for Cytochrome P450 (CYP1A2) using HepaRG (AID 2283479)
Summary of the method: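 CYP1A2 transcript induction or loss, quantified by Fluidigm qRT-PCR against three housekeeping genes, was fitted bidirectionally against 0.5% DMSO controls. Human HepaRG cells received eight half-log concentrations from 100 uM over 48 h.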

[14] = read-out: Early growth response protein 1 (EGR1) transcription factor, EGR1 (gene 1958); experiment: LTEA_HepaRG_EGR1: Life Technologies and Expression Analysis (LTEA) Assay for Early growth response protein 1 (EGR1) transcription factor using HepaRG (AID 2283490)
Summary of the method: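 Read-out is EGR1 mRNA level by qRT-PCR, normalized to three housekeeping genes and analysed for gain or loss of signal against 0.5% DMSO. Source cells: human HepaRG, treated 48 h at up to 100 uM in half-log dilutions.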

Measured: AC50

Chain of Apoptosis regulator Bcl-2 (Homo sapiens) (P10415 whole entry, looked up): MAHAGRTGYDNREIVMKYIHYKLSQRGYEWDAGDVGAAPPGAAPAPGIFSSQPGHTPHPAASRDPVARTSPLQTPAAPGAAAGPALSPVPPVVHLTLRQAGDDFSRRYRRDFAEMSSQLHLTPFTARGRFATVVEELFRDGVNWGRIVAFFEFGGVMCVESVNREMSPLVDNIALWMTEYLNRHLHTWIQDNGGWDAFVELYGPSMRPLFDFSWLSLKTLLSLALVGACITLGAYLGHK
Chain of Caspase-3 (Homo sapiens) (P42574 whole entry, looked up): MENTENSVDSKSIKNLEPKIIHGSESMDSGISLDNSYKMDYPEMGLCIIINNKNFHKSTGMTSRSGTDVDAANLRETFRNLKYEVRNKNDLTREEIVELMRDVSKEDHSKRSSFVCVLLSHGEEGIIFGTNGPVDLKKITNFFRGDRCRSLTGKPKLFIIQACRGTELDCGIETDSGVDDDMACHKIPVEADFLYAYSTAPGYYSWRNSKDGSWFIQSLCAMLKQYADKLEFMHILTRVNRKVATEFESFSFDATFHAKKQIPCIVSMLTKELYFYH
Chain of Cytochrome P450 3A7 (Homo sapiens) (P24462 whole entry, looked up): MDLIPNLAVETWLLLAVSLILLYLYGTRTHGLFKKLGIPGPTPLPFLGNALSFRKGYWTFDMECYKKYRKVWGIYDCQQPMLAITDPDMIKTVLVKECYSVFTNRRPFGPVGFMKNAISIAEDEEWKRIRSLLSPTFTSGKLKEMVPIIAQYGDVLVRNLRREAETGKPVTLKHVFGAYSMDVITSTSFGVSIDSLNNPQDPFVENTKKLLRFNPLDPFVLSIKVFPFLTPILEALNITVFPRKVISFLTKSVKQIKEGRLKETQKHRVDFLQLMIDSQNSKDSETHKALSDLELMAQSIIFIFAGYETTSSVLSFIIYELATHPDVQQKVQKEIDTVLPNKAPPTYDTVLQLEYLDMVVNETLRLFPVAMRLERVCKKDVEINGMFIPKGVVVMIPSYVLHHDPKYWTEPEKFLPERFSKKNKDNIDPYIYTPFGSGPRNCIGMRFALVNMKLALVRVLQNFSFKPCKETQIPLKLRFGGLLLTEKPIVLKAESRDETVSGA
Chain of Cytochrome P450 3A4 (Homo sapiens) (P08684 whole entry, looked up): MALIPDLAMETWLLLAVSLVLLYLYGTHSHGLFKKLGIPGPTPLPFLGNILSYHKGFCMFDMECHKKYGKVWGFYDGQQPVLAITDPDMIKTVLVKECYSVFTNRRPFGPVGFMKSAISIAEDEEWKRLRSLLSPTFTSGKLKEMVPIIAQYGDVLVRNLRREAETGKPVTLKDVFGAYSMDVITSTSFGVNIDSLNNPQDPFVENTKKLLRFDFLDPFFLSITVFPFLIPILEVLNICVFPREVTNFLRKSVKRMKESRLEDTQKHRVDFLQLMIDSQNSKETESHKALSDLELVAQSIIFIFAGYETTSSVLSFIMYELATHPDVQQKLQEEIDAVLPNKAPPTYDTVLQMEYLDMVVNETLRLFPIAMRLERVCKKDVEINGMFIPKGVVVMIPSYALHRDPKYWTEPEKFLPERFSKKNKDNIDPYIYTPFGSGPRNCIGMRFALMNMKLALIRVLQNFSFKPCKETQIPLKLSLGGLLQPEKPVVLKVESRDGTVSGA
Chain of Cytochrome P450 2C19 (Homo sapiens) (P33261 whole entry, looked up): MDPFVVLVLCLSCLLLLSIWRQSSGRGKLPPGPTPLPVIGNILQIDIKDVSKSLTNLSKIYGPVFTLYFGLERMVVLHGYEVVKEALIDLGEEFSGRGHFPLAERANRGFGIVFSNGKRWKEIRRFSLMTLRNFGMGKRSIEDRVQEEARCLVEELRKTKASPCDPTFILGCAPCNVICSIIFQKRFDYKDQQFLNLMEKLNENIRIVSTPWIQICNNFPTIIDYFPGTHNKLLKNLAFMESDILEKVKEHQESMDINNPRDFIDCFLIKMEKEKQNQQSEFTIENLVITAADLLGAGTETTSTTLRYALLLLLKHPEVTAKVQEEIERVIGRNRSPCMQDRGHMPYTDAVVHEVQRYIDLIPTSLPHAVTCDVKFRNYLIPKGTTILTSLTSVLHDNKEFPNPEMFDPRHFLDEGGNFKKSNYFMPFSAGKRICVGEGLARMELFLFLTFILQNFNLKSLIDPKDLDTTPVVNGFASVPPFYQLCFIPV

O=S(=O)(O)c1ccc(N=Nc2c(O)ccc3cc(S(=O)(=O)O)ccc23)cc1
active: [6] 22.9 µM
inactive: BCL2L11 (gene 10018) | [1] | [2] | [3] | Caspase-3 (Homo sapiens) | [4] | [5] | [7] | CYP2C8 (gene 1558) | CYP2C9 (gene 1559) | CYP2E1 (gene 1571) | CYP4A11 (gene 1579) | [8] | [9] | [10] | [11] | [12]

O=C1CN(N=Cc2ccc([N+](=O)[O-])o2)C(=O)N1
inactive: BCL2L11 (gene 10018) | [1] | [3] | Caspase-3 (Homo sapiens) | [4] | [13] | [5] | CYP2C9 (gene 1559) | [10] | [11] | [12]
active: [2] 80.7 µM | [6] 50 µM | CYP2C8 (gene 1558) 50 µM | CYP2E1 (gene 1571) 52.7 µM | CYP4A11 (gene 1579) 45.7 µM | [9] 80.7 µM

CCCc1ccccc1
inactive: BCL2L11 (gene 10018) | [1] | [2] | [3] | Caspase-3 (Homo sapiens) | [4] | [13] | [5] | [6] | CYP2C8 (gene 1558) | CYP2C9 (gene 1559) | CYP2E1 (gene 1571) | CYP4A11 (gene 1579) | [8] | [9] | [10] | [14] | [11] | [12]
